# Measurements as given in PubChem BioAssay (NCATS).
# Records with an inconclusive call do not appear. Entries that show only a call come without a potency. Calls of active or inactive are those of the source. Calls come from the whole dose curve; as a rule, active = well fitted inhibition curve with a large enough effect; inconclusive = small, poorly fitted or top-dose-only effect, or effect the other way; inactive = flat fitted curve, though single readings scatter.
# Molecular target: D(1A) dopamine receptor (Homo sapiens) (UniProt P21728)
# Experiment: HTS Assay for Allosteric Agonists of the Human D1 Dopamine Receptor: Primary Screen for Antagonists (AID 488983); note: nearly all actives have a fitted effect of over 65% in size
# Conditions: D1 receptor cell assay, antagonist mode, qHTS titration; series mostly up to 41.8 µM
# From the text: Dopamine receptors (DARs) are involved in the etiology and/or therapy of a number of neuropsychiatric and endocrine disorders. For instance, all receptor-based antiparkinsonian drugs work via stimulating the […] DAR subtype whereas all FDA-approved antipsychotic agents are antagonists of this receptor. […] There are three different types of allosteric modulators that we are seeking, two of which will stimulate or augment receptor signaling, allosteric agonists and potentiators, while the third, allosteric antagonists, will attenuate receptor signaling. The present primary screening assay measures compound agonism by tracking calcium flux in a […], inducible Hek293 Trex D1 cell line.
# Freshly passaged cells are plated in 1536 well black, clear bottom plates at a density of 4000 cells/well in 3 ul of complete media containing 1x tetracycline inducer. After an overnight incubation at 30 C in 5% CO2, cells are loaded with 2 ul of the no wash Calcium Assay Kit (ABD Bioquest) and incubated at room temperature for 30 to 90 minutes. A 10 cycle (1 second/cycle) baseline measurement is taken and then the FDSS online 1536 pintool delivers 23 nl of compound library (as well as dopamine controls) to the plate. The plate is measured for kinetically at 1 cycle/sec for 180 seconds and is considered to be the agonist portion of the assay (eg, compounds which activate a positive calcium response during this portion are flagged as potential agonists). Following the 180 second read, 1 ul of an EC80 of dopamine is delivered by an onboard pipette head. Measurements are taken kinetically for an additional 180 seconds.
# Potency is the fitted concentration of half-maximal effect.
# D(1A) dopamine receptor (Homo sapiens), sequence (P21728 whole entry, looked up): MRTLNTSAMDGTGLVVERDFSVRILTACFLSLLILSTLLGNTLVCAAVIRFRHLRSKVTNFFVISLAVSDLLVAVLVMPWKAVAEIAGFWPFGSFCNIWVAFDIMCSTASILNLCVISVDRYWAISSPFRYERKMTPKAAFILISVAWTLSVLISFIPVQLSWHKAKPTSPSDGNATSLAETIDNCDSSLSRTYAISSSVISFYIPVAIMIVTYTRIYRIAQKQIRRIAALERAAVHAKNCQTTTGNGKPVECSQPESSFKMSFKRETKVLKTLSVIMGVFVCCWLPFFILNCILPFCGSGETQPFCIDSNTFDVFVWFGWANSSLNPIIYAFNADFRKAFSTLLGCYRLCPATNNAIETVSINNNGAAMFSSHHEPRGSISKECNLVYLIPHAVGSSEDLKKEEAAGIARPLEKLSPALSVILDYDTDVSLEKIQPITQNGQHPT
row,Compound,Potency
1,C=CCn1c(=O)c2c(nc(-c3ccc(S(=O)(=O)O)cc3)n2C)n(C)c1=O,inactive
2,CO/N=C(\C(=O)N[C@@H]1C(=O)N2C(C(=O)O)=C(CSc3nc(=O)c(O)nn3C)CSC12)c1csc(N)n1 (stereo not given in full),inactive
3,N=C(N)c1ccccc1,inactive
4,O=C(O)Cc1ccc(O)c(O)c1,inactive
5,Nc1ncnc2c1nc(Br)n2C1OC2COP(=O)(O)O[C@@H]2C1O (stereo not given in full),inactive
6,COc1cc(CC(=O)O)ccc1O,inactive
7,O=C(O)CCC/C=C\C[C@@H]1[C@@H](/C=C/[C@H](O)C2Cc3ccccc3C2)[C@@H](F)C[C@@H]1O,inactive
8,NCC(O)C1CCCCCCC1 (stereo not given),inactive
9,O=C(O)C1=CCCN(CCON=C(c2ccccc2)c2ccccc2)C1,inactive
10,Oc1ccc(Cn2cc[nH]c2=S)cc1,inactive
11,c1ccc(C2CN3CCSC3=N2)cc1 (stereo not given),inactive
12,C=C(C)C1CC=C(C(=O)O)CC1 (stereo not given),inactive
13,c1ccc(CN2CCC3(CCCc4ccccc43)CC2)cc1,inactive
14,Cc1ccccc1/C=C/C1=NCCN1,12.6 µM (active)
15,COc1ccc(-c2cc3ncc(C)n3c(Nc3ncccc3C(N)=O)n2)cc1OC,inactive
16,COC(=O)C(N)Cc1ccc(Cl)cc1 (stereo not given),inactive
17,CCCCCCCC/C=C\CCCCCCCC(=O)NCCc1ccc(O)c(O)c1,inactive
18,CCCCC[C@H](CC(=O)NO)C(=O)N[C@H](C(=O)N1CCC[C@H]1CO)C(C)C,inactive
19,O=c1[nH]c2ccccc2c2ccccc12,inactive
20,COc1ccc(NC(=O)c2ccc(-c3ccc(-c4noc(C)n4)cc3C)cc2)cc1N1CCN(C)CC1,20 µM (active)

row,Compound,Potency
1,CC(C)Cn1c(=O)n(C)c(=O)c2[nH]cnc21,inactive
2,N[C@@H](CS(=O)O)C(=O)O,inactive
3,CCCCCCCCCC[Si](C)(C)CCC(=O)NC(Cc1ccc(C)cc1)c1ccccc1 (stereo not given),inactive
4,Cc1nc(N=Nc2ccc(C(=O)O)cc2)c(COP(=O)(O)O)c(C=O)c1O,inactive
5,NC1(C(=O)O)CCc2cc(C(=O)O)ccc21 (stereo not given),inactive
6,CCn1c(=O)[nH]c2cc(Cl)c(Cl)cc21,inactive
7,NC(=O)c1ccccc1,inactive
8,O=C(O)C1=CCNCC1,inactive
9,CCCCCC(O)CCCC(=O)O (stereo not given),inactive
10,N#CC(=C(\N)Sc1ccccc1N)/C(C#N)=C(/N)Sc1ccccc1N,inactive
11,CCc1ccc2c(-c3cccc(Cl)c3)nc(=O)n(CC)c2n1,inactive
12,CCCCCCN(CCCCCC)C(=O)Cc1c(-c2ccc(F)cc2)[nH]c2ccccc12,inactive
13,CC(N)(Cc1ccc(O)c(O)c1)C(=O)O (stereo not given),inactive
14,COc1cccc(OC)c1OCCNCC1CSc2ccccc2O1 (stereo not given),1.26 µM (active)
15,O=C1OC(=O)C2C3CCC(O3)C12 (stereo not given),inactive
16,O=[N+]([O-])c1cccc2c(Br)[nH]nc12,inactive
17,COc1ccccc1N1CCN(CCCNc2c(C)c(=O)n(C)c(=O)n2C)CC1,inactive
18,COc1cc(N)c(Cl)cc1C(=O)OCCN1CCCCC1,inactive
19,CNc1ncnc2c1ncn2[C@H]1C[C@H](OP(=O)(O)O)[C@@H](COP(=O)(O)O)O1,inactive
20,O=c1onc2cnc3ccccc3n12,inactive
